Assay outcomes as filed in PubChem.
Hits are enriched below; roughly 11% of the tested compounds scored in any of these assays.
BAZ2B block: BAZ2B (human) inhibition; Potency, µM (titrated, usually from 114 µM), hits mostly inhibitors; hit rate 4.4% among 360,000; AlphaScreen BAZ2B-H3K14Ac peptide displacement; Q9UIF8; further: nearly all actives have a fitted effect of over 60% in size
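BAZ2B 50 nM plus b-H3(5-23)K14Ac 50 nM, PBS pH 7.4/0.01% Tween-20, 30 min RT; compound added (max 110 uM), 30 min RT; streptavidin donor/Ni-chelate acceptor beads 10 ug/mL final, 20 min dark; AlphaScreen read.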
JMJD2A Tudor: JMJD2A Tudor domain (human) inhibition | O75164 | AlphaScreen JMJD2A-Tudor / H3K4me3 peptide binding | Potency, µM (titrated, usually from 114 µM), hits mostly inhibitors | hit rate 4.4% among 390,000 | AID 504339; further: nearly all actives have a fitted effect of over 50% in size
G9a inh: blocks human histone lysine methyltransferase G9a. Potency, µM (titrated, usually from 102 µM), actives largely listed as inhibitors. Q96KQ7. hit rate 8.8% among 350,000. G9a H3K9 monomethylation, AlphaScreen, 2 h; further: nearly all actives have a fitted effect of over 75% in size
Target sequence (Q96KQ7 913-1193 limits assumed): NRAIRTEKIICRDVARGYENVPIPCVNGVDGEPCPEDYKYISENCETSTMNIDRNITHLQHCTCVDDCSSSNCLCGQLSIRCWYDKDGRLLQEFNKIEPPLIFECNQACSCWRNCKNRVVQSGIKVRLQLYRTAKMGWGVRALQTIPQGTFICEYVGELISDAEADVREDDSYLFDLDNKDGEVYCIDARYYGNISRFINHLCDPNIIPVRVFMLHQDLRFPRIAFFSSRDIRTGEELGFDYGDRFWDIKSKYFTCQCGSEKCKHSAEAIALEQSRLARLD
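Compounds were preincubated with 20 nM G9a for 15 min, after which biotinylated H3K9 peptide (500 nM) and SAM (20 uM) started a 2 h room-temperature reaction. Monomethylated product was quantified by antibody-based AlphaScreen chemiluminescence.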
L3MBTL1 inh: inhibitors of human L3MBTL1. Q9Y468. AlphaScreen L3MBTL1–H3K9me1 peptide binding. Potency, µM (highest dose often 57.1 µM), usual class: inhibitors. hit rate 0.66% among 230,000. AID 485360; further: nearly all actives have a fitted effect of over 60% in size
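Displacement of a biotinylated histone H3(1-15) peptide monomethylated at Lys9 (75 nM) from L3MBTL1 (50 nM) was measured by AlphaScreen after a 30 min room-temperature compound incubation; cefsulodin titration served as intraplate control.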
HP1b chromo inh: inhibitors of HP1-beta chromodomain binding to methylated histone tails; AlphaScreen HP1-beta / biotin-H3K9me3 peptide binding; hit rate 0.56% among 390,000; AID 540317; Potency, µM (series often up to 114 µM), usual class: inhibitors; further: nearly all actives have a fitted effect of over 70% in size
Target sequence (P83916 whole entry, looked up): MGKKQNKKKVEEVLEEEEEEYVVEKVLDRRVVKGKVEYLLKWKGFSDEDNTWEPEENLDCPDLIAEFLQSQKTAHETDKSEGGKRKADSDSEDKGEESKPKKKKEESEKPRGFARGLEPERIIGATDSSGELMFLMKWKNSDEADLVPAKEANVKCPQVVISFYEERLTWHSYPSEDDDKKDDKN
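Compound inhibition of the preformed complex between 50 nM HP1-beta and 50 nM biotinylated H3K9me3 peptide was read by AlphaScreen. Buffer was PBS pH 7.4 with 0.01% Tween-20. Incubations ran 30 min at room temperature, with 10 ug/mL donor/acceptor beads.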
Each line names hits and unclear results; the compound was inactive in the other large screens. The call rests on the fitted dose curve; in most records, active means well fitted inhibition curve with a large enough effect; inconclusive means small, poorly fitted or top-dose-only effect; inactive means no such curve, though single readings can be large or run the other way.

O=C(COC(=O)c1ccccc1O)NCCCc1ccccc1	JMJD2A Tudor 79.4µM (no result: L3MBTL1 inh)
CC(C)c1ccccc1NC(=O)C1CC(=O)N(C2CCCC2)C1 (stereo not drawn)	none (no result: L3MBTL1 inh)
Cc1cc(C)nc(NNS(=O)(=O)c2ccc(Cl)cc2)n1	JMJD2A Tudor inconclusive (no result: BAZ2B block, G9a inh)
[O-]/C(=C(\C(=S)Nc1cccc2ccccc12)[n+]1ccccc1)c1ccc(Cl)s1	BAZ2B block 35µM, JMJD2A Tudor inconclusive, G9a inh inconclusive, L3MBTL1 inh inconclusive, HP1b chromo inh inconclusive
O=C(O)CN1C(=O)/C(=C\c2cc([N+](=O)[O-])ccc2OCc2ccccc2Cl)SC1=S	BAZ2B block 50µM, JMJD2A Tudor 50µM, G9a inh 35µM, HP1b chromo inh inconclusive (no result: L3MBTL1 inh)
Oc1ccc(N=Cc2ccc(-c3cccs3)s2)cc1	BAZ2B block inconclusive, JMJD2A Tudor 35µM, G9a inh inconclusive, L3MBTL1 inh inconclusive, HP1b chromo inh inconclusive
Cc1cccc(CNC(=O)c2ccc3c(c2)N(C)C(=O)C2CCCCN32)c1 (stereo not drawn)	none (no result: L3MBTL1 inh)
C#CCOc1ccccc1C(N)=O	none (no result: G9a inh)
COc1ccc(CNC(=O)Cn2c(=O)nc(-c3ccccc3F)c3cc(Cl)ccc32)cc1	none (no result: L3MBTL1 inh)
CC(=O)NC(c1ccc([N+](=O)[O-])cc1)c1c(O)ccc2ccccc12 (stereo not drawn)	JMJD2A Tudor inconclusive, G9a inh 44.7µM
CCOC(=O)C(CC(=O)O)NCc1ccco1 (stereo not drawn)	JMJD2A Tudor 18µM, G9a inh 40µM
CC(=O)c1c(C)[nH]c(C(=O)NCCc2ccccc2)c1C	BAZ2B block inconclusive
CCc1c(C)sc(NC(=O)Cc2ccccc2C)c1C(=O)N1CCOCC1	G9a inh 35µM, HP1b chromo inh inconclusive (no result: L3MBTL1 inh)
COc1ccc(N2C(=O)CC(Sc3n[nH]c(-c4ccccc4)n3)C2=O)cc1 (stereo not drawn)	JMJD2A Tudor 5.01µM, HP1b chromo inh inconclusive (no result: G9a inh)
CC(C)c1ccc(NC2CCCN(C(=O)c3cccs3)C2)cc1 (stereo not drawn)	BAZ2B block inconclusive, G9a inh 50µM (no result: L3MBTL1 inh)
CC(C)(C)OC(=O)N[C@@H](Cc1ccccc1)c1nnc(SCC(N)=O)o1	G9a inh inconclusive
Oc1c(C(c2ccccc2)N2CCOCC2)sc2nc(-c3ccco3)nn12 (stereo not drawn)	none (no result: L3MBTL1 inh)
Cc1ccc2nc(SCC(=O)NNC(=O)c3ccccc3)[nH]c2c1	G9a inh 25.1µM
N#CC1=C(N)SC2(CCCCC2)SC1c1ccccc1 (stereo not drawn)	JMJD2A Tudor inconclusive, G9a inh 7.9µM
CCC(C)NCCCOc1cc(Cl)ccc1Cl (stereo not drawn)	BAZ2B block 50.1µM, JMJD2A Tudor 2.51µM, G9a inh 7.94µM, HP1b chromo inh inconclusive (no result: L3MBTL1 inh)
COc1cc(CN2CCc3nc(Nc4ccc5c(c4)OCCO5)ncc3C2)cc(OC)c1OC	BAZ2B block inconclusive, JMJD2A Tudor inconclusive (no result: L3MBTL1 inh)
N#CC1=C(N)NC(SCC(=O)c2ccccc2)=C(C#N)C12CCCC2	BAZ2B block inconclusive, JMJD2A Tudor inconclusive, G9a inh 50µM
CCCOc1ccc(C2C(=O)N(C3CCCCC3)CC(=O)N2CCCOCC)cc1OC (stereo not drawn)	G9a inh 7.9µM
CCCc1cc(=O)oc2c3c(ccc12)OCN(Cc1ccccc1OC)C3	none (no result: L3MBTL1 inh)
COc1cc(OC)cc(C(=O)n2cnnc2N)c1	G9a inh 44.7µM (no result: L3MBTL1 inh)
Cc1cccc(NC(=O)C(C)OC(=O)c2ccccc2NS(=O)(=O)c2cc(C)c(C)c([N+](=O)[O-])c2)c1 (stereo not drawn)	none
COc1ccc(S(=O)(=O)N(CC(=O)Nc2cccc(C)c2)c2ccc(C)cc2)cc1OC	none (no result: L3MBTL1 inh)
COCCCNC(=O)c1sc2nc(C)c(C(=O)Nc3ccc(C)cc3C)c(-c3ccccc3Cl)c2c1N	none (no result: L3MBTL1 inh)
COc1ccc(S(=O)(=O)NC2CC2)cc1Br	none (no result: G9a inh)
CCOc1ccccc1C(=O)Nc1cc2c(cc1N1CCCC1)n(CC)c(=O)n2CC	BAZ2B block 18µM, JMJD2A Tudor 50µM, G9a inh 45µM (no result: L3MBTL1 inh)
COC(=O)c1ccc([C@@H]2Nc3c(OC)ccc(C)c3[C@@H]3C=CC[C@@H]32)cc1	BAZ2B block inconclusive, JMJD2A Tudor inconclusive, G9a inh 3.2µM (no result: L3MBTL1 inh)
CC1(C)CC(=O)C(=CN2CCOCC2)C(=O)C1	G9a inh 35µM, L3MBTL1 inh inconclusive
Cc1cc(C(=O)N2CCCC(N3CCN(c4cccc(C(F)(F)F)c4)CC3)C2)c(C)o1 (stereo not drawn)	G9a inh 79µM (no result: L3MBTL1 inh)
COc1ccccc1C(=O)NC(=S)Nc1ccc(NC(=O)c2ccco2)cc1	G9a inh inconclusive
